Where “and” joins values, the source holds several entries; their conditions need not be identical. Equal entries are not always repeated. Inconclusive results are not listed. A number with no mark means an inactive call. Calls of active or inactive are those of the source. Calls follow the shape of the dose curve; as a rule, active = well fitted inhibition curve with a large enough effect; inconclusive = small, poorly fitted or top-dose-only effect; inactive = flat fitted curve, though single readings scatter. Where a SMILES comes first, the peptide text is derived from it. [ ]: non-standard residue; d: D form. pGlu = O=C1CC[C@@H](C(=O)O)N1
% is scaled to controls: 0 for no effect and ±100 for the full control effect.
Also: nearly all actives have a fitted effect of over 60% in size.

In one assay the test system is KB-3-1. The assay can be described thus: Cytotoxic Profiling of Annotated Libraries Using Quantitative High-Throughput Screening (AID 1296008). The settings on record: Five cell lines viability, CellTiter-Glo ATP luminescence, 48-72 h; max response: stronger effect = lower value. In short, it runs like this:
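Cytotoxicity was measured as CellTiter-Glo ATP luminescence, read after 10 min at room temperature. Compound treatment of the cells lasted 48 or 72 hr at 37 degrees Celsius in a qHTS format.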
(In general: In ATP-based viability assays light output follows the ATP content of the culture.)
As to `CC1(C)C(\C=C/C=C\C=C/C=C2/N(CCCCS(=O)(=O)O)c3ccc4ccccc4c3C2(C)C)=[N+](CCCCS(=O)(=O)[O-])c2ccc3ccccc3c21`, the max response was -6.53%.

On to `CN[C@@H]1[C@H](O[C@H]2[C@H](O[C@H]3[C@H](O)[C@@H](O)[C@H](N=C(N)N)[C@@H](O)[C@@H]3N=C(N)N)O[C@@H](C)[C@]2(O)C=O)O[C@@H](CO)[C@H](O)[C@H]1O`, for which the max response was 22.5%.

Consider `O=C(O)c1ccc(NC(=O)[C@H](Cc2ccc(O)cc2)NC(=O)c2ccccc2)cc1`, for which the max response is 7.82%.

As to `CC(C)(Oc1ccc(C2CCCc3ccccc32)cc1)C(=O)O` (stereo unspecified), the max response is -10.9%.

Consider `Cc1cccc(C)c1Nc1ncccc1C(=O)O`, for which the max response was -0.608%.

Turning to `O=C1c2ccccc2C(=O)C1c1ccc(Cl)cc1`, the max response is -7.12%.

Turning to `O=P(O)(O)OC[C@H](O)CO`, the max response was -16.7%.

For `CN1CCC(OC(=O)C(Oc2ccc(Cl)cc2)Oc2ccc(Cl)cc2)CC1`, the max response is -2.63%.

`CC(=O)NCCCS(=O)(=O)O`: the max response is 14.2%.

Take `CC(C)[C@@H](C)/C=C/[C@@H](C)[C@H]1CC[C@H]2/C(=C/C=C3\C[C@@H](O)CC[C@@H]3C)CCC[C@]12C`: the max response was 8.4%.

Consider `NC[C@@H]1CC[C@@H](N)[C@@H](O[C@H]2[C@H](O)[C@@H](O[C@H]3O[C@H](CO)[C@@H](O)[C@H](N)[C@H]3O)[C@H](N)C[C@@H]2N)O1`, for which the max response was 0.761%.

Turning to `[O]=[Bi][O]C(=O)[O][Bi]=[O]`, the max response was -15.6%.

On to `CCC(=O)OC(OP(=O)(CCCCc1ccccc1)CC(=O)N1C[C@H](C2CCCCC2)C[C@H]1C(=O)O)C(C)C` (stereo partly specified), for which the max response was 3.39%.

Take `CCCCCCCCCCCCCCCC(=O)OC[C@@H](O)[C@H]1OC[C@H](O)[C@H]1O`: the max response was -3.59%.

Turning to `O=C(OCc1ccccc1)c1ccc(O)cc1`, the max response was 2.26%.

As for `O=P(O)(O)CP(=O)(O)O`, the max response was -3.6%.

Turning to `CO[C@H]1C[C@H](O[C@H]2[C@H](C)[C@@H](O[C@@H]3O[C@H](C)C[C@H](N(C)C)[C@H]3O)[C@@H](C)C[C@]3(CO3)C(=O)[C@H](C)[C@@H](O)[C@@H](C)[C@@H](C)OC(=O)[C@@H]2C)O[C@@H](C)[C@@H]1O`, the max response is 3.86%.

Take `CCSc1ccc2c(c1)N(CCCN1CCN(C)CC1)c1ccccc1S2`: the max response is -2.13%.

As for `CCOC(C)OCC`, the max response was -6.86%.

As to `Oc1ccc(/C=C/c2cc(O)cc(O)c2)cc1`, the max response was 36.2%.

As to `CC(=O)Oc1cc(C(F)(F)F)ccc1C(=O)O`, the max response is 0.097%.

`CC1=C(/C=C/C(C)=C/C=C/C(C)=C/C(=O)Oc2c(C)c(C)c3c(c2C)CC[C@@](C)(CCC[C@H](C)CCC[C@H](C)CCCC(C)C)O3)C(C)(C)CCC1`: the max response is -1.1%.

Take `O=C1NCCN1c1ncc([N+](=O)[O-])s1`: the max response is 1.83%.

Take `CC[C@H](C)[C@H](NC(=O)[C@H](Cc1ccccc1)NC(=O)[C@H](C)NC(=O)[C@H](CC(=O)O)NC(=O)[C@H](CCCCN)NC(=O)[C@H](CO)NC(=O)[C@@H]1CCCN1C(=O)[C@@H]1CCC(=O)N1)C(=O)NCC(=O)N[C@@H](CC(C)C)C(=O)N[C@@H](CCSC)C(N)=O` ([pGlu]PSKDAFIGLM-NH2): the max response is 17.8%.

Turning to `CCCCC(CC)CCC(CC(C)C)OS(=O)(=O)O` (stereo unspecified), the max response was 11% and -8.89%.

On to `O=C[C@H](O)[C@@H](O)[C@@H](O)[C@H](O)CO`, for which the max response was -13.6%.

Regarding `COc1ccc(C(=O)/C(Br)=C\C(=O)O)cc1`, the max response was 19.2%.

A further assay has as its system MCC-13. The assay can be described thus: qHTS assay to identify novel small-molecules to repurpose for Merkel cell carcinoma treatment (AID 1296009). The settings on record: MCC and control cell lines, CellTiter-Glo viability, 72 h; series mostly up to 46 µM. The method in brief:
(§1)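 72 hr, 37 degree celsius; NPC 8-pt / MIPE 11-pt dose response; compound pinned in DMSO; CellTiter-Glo, 10 min RT, luminescence; normalized to no-cell and DMSO controls.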
For orientation: Quantitative high-throughput screening tests each substance at several concentrations.
Turning to `O=C(OCc1ccccc1)c1ccc(O)cc1`, the outcome was inactive.

`Oc1ccc(/C=C/c2cc(O)cc(O)c2)cc1`: the compound was called inactive.

With `O=C(O)CCC(=O)c1ccc(-c2ccccc2)cc1`, the outcome was inactive.

The test system of the next assay is MCC-26. Described as above. The conditions noted are these: MCC and control cell lines, CellTiter-Glo viability, 72 h; series mostly up to 46 µM. In short, it runs like this:
as §1
As to `O=C(OCc1ccccc1)c1ccc(O)cc1`, the compound was called inactive.

Turning to `Oc1ccc(/C=C/c2cc(O)cc(O)c2)cc1`, the outcome was inactive.

As to `O=C(O)CCC(=O)c1ccc(-c2ccccc2)cc1`, the call was inactive.

A further assay has as its system MKL-1. The assay is described as above. The settings on record: MCC and control cell lines, CellTiter-Glo viability, 72 h; series mostly up to 46 µM. The method in brief:
as §1
Regarding `O=C(OCc1ccccc1)c1ccc(O)cc1`, the result was inactive.

For the compound `Oc1ccc(/C=C/c2cc(O)cc(O)c2)cc1`, the call was inactive.

For `O=C(O)CCC(=O)c1ccc(-c2ccccc2)cc1`, the result was inactive.

The values are drawn from PubChem BioAssay (NCATS).
